# Laboratory results as given in PubChem BioAssay.
# Unmarked numbers belong to inactive results. How the calls were made is not given here. Where a SMILES comes first, the peptide text is derived from it. The star is where a group is joined. Boc = CC(C)(C)OC(=O)*
# Target: Pantothenate synthetase (Mycobacterium tuberculosis (strain ATCC 25618 / H37Rv)) (UniProt P9WIL5)
# Assay: Coupled enzyme confirmation of inhibitors against recombinant Mtb PanC (AID 375);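 further: 0% = full reaction with vehicle and 100% = no enzyme background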
# Settings: coupled enzyme assay; at 10 µM, active compounds read high
# Sequence of Pantothenate synthetase (Mycobacterium tuberculosis (strain ATCC 25618 / H37Rv)) (P9WIL5 whole entry, looked up): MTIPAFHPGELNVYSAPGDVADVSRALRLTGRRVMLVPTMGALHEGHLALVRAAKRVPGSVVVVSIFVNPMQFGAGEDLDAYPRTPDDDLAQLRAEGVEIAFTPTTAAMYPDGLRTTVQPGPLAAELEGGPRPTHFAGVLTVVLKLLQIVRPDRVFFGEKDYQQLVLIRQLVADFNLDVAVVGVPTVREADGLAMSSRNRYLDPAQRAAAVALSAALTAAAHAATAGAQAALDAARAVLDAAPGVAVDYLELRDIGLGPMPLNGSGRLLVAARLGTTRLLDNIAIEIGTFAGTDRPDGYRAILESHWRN
row,SMILES,inhibition [%]
1,COc1cc(OC)c(C(=O)Nc2ncn[nH]2)cc1OC,0
2,C/C(NC1CCCC1)=C(/C#N)C(N)=O,9
3,COC(=O)c1cn(NC(=O)c2cccnc2)c(=O)c2ccccc12,0
4,Cc1cc(C(=O)CN2C(=O)c3ccccc3C2=O)c(C)n1Cc1cccs1,0
5,COc1ccccc1OCC(=O)N1CCN(c2ccccc2OC)CC1,0
6,Cc1cc(C)n(-c2ccc(C(=O)Nc3ccc4c(c3)OCCO4)cc2)n1,2
7,CN(C)c1ccc(/C(=N\O)c2ccccc2)cc1,0
8,CC(Oc1ccc(Cl)cc1Cl)C(=O)Nc1ncccn1 (configuration not stated),0
9,CCCc1cc(C(N)=O)c(NC(=O)c2ccco2)s1,0
10,Cc1cc(NC(=O)CSc2nc(CCC3CCCC3)nc3ccccc23)no1,3
11,CC(=O)c1cnc2cc(-c3ccccc3)nn2c1C,0
12,CNC(=O)CN(C#N)c1nc(N(C)C)nc(N(C)C)n1,0
13,COC(=O)c1sc(N)c(C(=O)OC)c1CSc1nc2sc3c(c2c(=O)n1C)CCC3,0
14,COC(=O)C(O)(CC(=O)c1ccc(OC)cc1)C(F)(F)F (configuration not stated),0
15,Cc1ccc(-c2nnc(N(C)C(=O)c3ccccn3)s2)cn1,0
16,CCCSCCCNC(=O)Cn1cc2c(n1)CCC(C)C2 (configuration not stated),2
17,CC(C)CC(NC(=O)OC(C)(C)C)C(=O)NC(C(=O)N1CCCC1C(N)=O)C(C)C (stereo not drawn) (Boc-Leu-Val-Pro-NH2; configuration not given here),0
